Experimental data: ChEMBL document CHEMBL3988442, “University of Dundee, Small-Polar-MMV Screening Library” (2021)
The campaign covered roughly 48,000 compounds. About 13,000 (27%) showed an effect of 50% or more. The list shows a part of the results.

test system: Wolbachia pipientis; test: Anti-Wolbachia Cell-Based Screen; format: functional; set-up: scale not given: in the data most compounds retested in dose-response had high values; conditions: 5 µM

Row | SMILES | Percent Effect [%]
1 | COc1ccc(CN2CCC(O)CC2)c(OC)c1 | -14.46
2 | FC(F)(F)CN1CCC(CCNc2ncccn2)CC1 | -5.19
3 | CCSCc1ccnc(NC(=O)C2CCOC2)c1 (configuration not stated) | 20.8
4 | CNC(=O)C1CCCN(c2nc3c(-c4ccccc4)csc3c(=O)[nH]2)C1 (configuration not stated) | 3.58
5 | Cc1nn(C)c(Cl)c1C1CCCN1C(=O)c1ccnn1C (configuration not stated) | 108
6 | Cc1noc(-c2cccnc2N2CCOC(C)(c3cnn(C)c3)C2)n1 (configuration not stated) | -3.53
7 | CCOC(=O)N1CCN(C(=O)c2sc(-c3ccccc3)nc2C)CC1 | -9.068
8 | CN(C)C(=O)N1CCN(C(=O)C(c2ccccc2F)N(C)C)CC1 (configuration not stated) | 0.4283
9 | CN(Cc1ccc(Cl)s1)C(=O)CN1CC(n2cccn2)C1 | -39.44
10 | Cc1nc(CN2CCCn3c(nc(Cn4ccnc4)cc3=O)C2)cs1 | 17.01
11 | Cc1[nH]ccc1C(=O)N1CCCN1C(=O)OC(C)(C)C | -3.846
12 | Cc1nc(CN2CCCC(Cn3cncn3)C2)no1 (configuration not stated) | 79.74
13 | COc1cc(CN(Cc2ccccn2)CC(C)C)cc2c1OCO2 | -37.75
14 | CCC1CCCCN1C(=O)c1ccc2[nH]nnc2c1 (configuration not stated) | 1.78
15 | Cc1ccc(F)c(NC(=O)CCC(=O)N(C)Cc2nc(C)c[nH]2)c1 | -39.22
16 | Cc1cc(NCCSc2nccn2C)n2ncnc2n1 | 81.57
17 | CC(OCC(F)(F)F)C(=O)NCCN(C)C (configuration not stated) | -5.396
18 | CC[C@H]1CN(S(=O)(=O)c2ccccc2)CC[C@H]1CC(=O)O | 3.953
19 | CCOc1ccc(C#N)cc1NCC(=O)Nc1cc(F)ccc1F | -5.639
20 | CC(C)c1nc(-c2cc(C(=O)O)c3ccccn23)cs1 | 13.08
21 | COCC(=O)N1CCN(C(=O)Cc2cccs2)[C@H]2CS(=O)(=O)C[C@H]21 | 102.4
22 | O=C1CO[C@H](c2ccc(NS(=O)(=O)c3ccccc3)cc2)[C@@H](CO)N1 | -4.896
23 | N#Cc1cc(NC(=O)c2ccsc2)ccc1N1CCC(O)CC1 | -1.175
24 | COCc1ncn2c1CN(S(=O)(=O)c1cccc(OC)c1)CC2 | 5.522
25 | O=C(CC1CC1)N1CCC2(COCc3cnc(-c4cccnc4)nc32)C1 (configuration not stated) | 110.1
26 | COc1ccccc1-n1nc(C(C)C)nc1Cc1nnc(N)s1 | 123.2

Row | SMILES | Percent Effect [%]
27 | Cc1ccc2c(c1)CN(C(=O)c1ccccc1F)C(CN(C)C)CO2.Cl (configuration not stated) | -8.172
28 | Cc1noc(C(C)C)c1C(=O)NCc1cccc(N(C)C)c1 | -0.3759
29 | Cc1cccnc1CN(C)C(C(=O)O)c1ccc(-n2cccn2)cc1 (configuration not stated) | -2.38
30 | Cc1cc(C)nc(C2CCCN2C(=O)c2cnccn2)n1 (configuration not stated) | 104.9
31 | Cn1ccnc1CN1CCC2(CC1)CC(NC(=O)c1ccccn1)CO2.O=C(O)C(F)(F)F (configuration not stated) | -5.802
32 | CNC(=O)CN1CCOCC2(CCCN(CCc3ccccc3)C2)C1.O=C(O)C(F)(F)F.O=C(O)C(F)(F)F (configuration not stated) | 95.77
33 | O=C(CN(Cc1cccs1)c1ccc(F)cc1)NC1CCOCC1 | -0.05044
34 | CN(Cc1cc2ccccc2o1)S(C)(=O)=O | -18.47
35 | CCSCCC(=O)Nc1ncn(Cc2ccccc2)n1 | -26.44
36 | O=C(O)c1ccc2c(c1)C1(CCCCC1)CN2C(=O)c1ccnnc1 | -1.269
37 | CO[C@H]1CN(Cc2ccccc2F)C[C@@]12CCCO2 | 78.59
38 | CCc1nc(CN(C)C2CCN(CCc3ccccn3)C2)no1 (configuration not stated) | 16.6
39 | CNC(=O)C1CCC2(CCN(c3nncs3)CC2)CO1.O=C(O)C(F)(F)F (configuration not stated) | 1.191
40 | CCN(Cc1noc(C2CC2)n1)Cc1ccc(C#N)cc1F | -1.413
41 | COc1ccnc(N2CCN(C(=O)Cc3ccn(C(C)C)n3)CC2)n1 | 115.4
42 | Cc1ccc(CN2CC[C@@H](N3CCOCC3)[C@@H]2Cc2cccnc2)o1.O=C(O)C(F)(F)F.O=C(O)C(F)(F)F.O=C(O)C(F)(F)F | -6.789
43 | COc1c(C2CCCN2C(=O)c2ccnn2C)c(C)nn1C (configuration not stated) | -14.45
44 | CN(C)C(=O)CN1CCOCC2(C1)CN(c1ncc(F)cn1)CCO2.O=C(O)C(F)(F)F (configuration not stated) | 98.39
45 | Cc1cc(NC(=O)CN2CCC(N3CCNC3=O)CC2)on1 | 131.4
46 | N#Cc1ccc(CNC(=O)C2=NN(c3ccccc3)C(=O)CN2)cc1 | -19.54
47 | Cc1cccc(Cn2ccc(NS(C)(=O)=O)n2)c1 | -2.498
48 | CC(=O)c1cc(CN2C[C@H]3CC[C@@H]2CN(S(=O)(=O)N(C)C)C3)cs1 | -15.69
49 | CCc1nc(CN2CCCC(NCc3ccc(C(N)=O)cc3)C2)no1 (configuration not stated) | -8.136
50 | CN(Cc1csc2ccccc12)C(=O)NC1CCS(=O)(=O)C1 (configuration not stated) | -6.965
51 | CNc1cc(C)nc(N2CCC3(CC2)[C@H](O)C[C@@H]3OC)n1 | 12.2
52 | C[S+]([O-])CCCNC(=O)c1cc(Br)c2c(c1)OCCO2 (configuration not stated) | -5.642

Row | SMILES | Percent Effect [%]
53 | COc1cc(CNC(=O)Nc2nnc(C(C)C)s2)ccn1 | 139
54 | COC1CCCN(C(=O)NCc2ccc(C(=O)N(C)C(C)C)cc2)C1 (configuration not stated) | -8.588
55 | O=C(O)C(F)(F)F.O=C1NC2(CCN(c3ncccn3)CC2)CC1c1cccnc1 (configuration not stated) | -4.388
56 | CC(C)c1ccc(NC2CCCN(Cc3ccncc3)C2)cc1 (configuration not stated) | -12.89
57 | CCc1ccccc1C(=O)NS(=O)(=O)CCCC#N | -10.54
58 | O=C(Nc1ccccc1)N1CCC2(CC(=O)N(c3ccsc3)C2)C1 (configuration not stated) | 106
59 | CC(C)N1CCc2c(CNC(=O)c3nccn3C)cncc2C1.Cl.Cl.Cl | 1.546
60 | N#CCCN(CC1CCCO1)C(=O)c1ccsc1 (configuration not stated) | 115.2
61 | Cc1cc(-c2nc(C3(NC(=O)OC(C)(C)C)CCC3)no2)on1 | 26.17
62 | CC(C)CNc1c(NCc2ccco2)c(=O)c1=O | 131.9
63 | COC(=O)c1sc2nc3c(c(C(F)(F)F)c2c1N)CN(C(C)=O)CC3 | 5.653
64 | CCn1nc(C)c(CN2CCCC(c3ccc(C(=O)O)cc3)C2)c1C (configuration not stated) | 3.316
65 | COC1CCN(Cc2csc(C(C)C)n2)CC1 | -2.369
66 | COc1cccc(CNC(C)c2ccc(-n3ccnc3)cc2)c1OC.Cl (configuration not stated) | 1.707
67 | Cc1nc(C(Cc2ccsc2)NC(=O)CCN2CCOCC2)sc1C (configuration not stated) | 158.4
68 | CC(=O)N1CCOC(CNC(=O)c2cccc(CCC(C)(C)O)c2)C1 (configuration not stated) | 13.88
69 | COc1nccnc1-c1cc(NC2CCCC2)nc2[nH]ccc12 | -1.982
70 | Cl.Clc1ccc(-c2ccc(C3CNCCO3)nc2)cc1 (configuration not stated) | 122.6
71 | CCC(CC)N1CCC(c2[nH]ncc2S(C)(=O)=O)C1 (configuration not stated) | 101.4
72 | COC(=O)[C@H]1CN(C(=O)NC(C)C)CCN1C(=O)CSC | 4.68
73 | CN1CC2(CCCN(Cc3cccc(Oc4ccccc4)c3)C2)OC1=O (configuration not stated) | 123.2
74 | CS(=O)(=O)N1CCc2sc(C(=O)NCc3ccncc3)cc21 | 102.3
75 | CC(C)C(=O)N1CCC(NC2CCSCC2)C1 (configuration not stated) | -5.859
76 | COc1ccc(C[C@H]2CN(c3cc(OC)ncn3)CC[C@@H]2OC)cc1.O=C(O)C(F)(F)F | -9.694
77 | O=C(CN1CCOC(c2ccc(Cl)s2)C1)NCc1ccco1 (configuration not stated) | 16.69
78 | Cn1ncc(N2CCOC(CCNC(=O)N3CCCCC3)C2)cc1=O (configuration not stated) | 104.2

Row | SMILES | Percent Effect [%]
79 | c1cnn(CC2CN(c3ncnc4c3CCC4)CCO2)c1 (configuration not stated) | -17.69
80 | COc1ccc(OCc2nccc(-c3cc(C(=O)O)ccn3)n2)cc1 | -32.77
81 | CCn1c(C)nnc1SCCNc1nc(C)ncc1S(C)(=O)=O | -10.91
82 | CN(C)C1CCCN(C(=O)NCCNC(=O)C2CCCC2)C1 (configuration not stated) | 2.147
83 | Cc1cc(C)cc(NC(=O)N(CCC#N)CCCN(C)C)c1 | 13.87
84 | Cc1cccc(N2CC3(COCCN(c4ccncn4)C3)OCC2=O)c1 (configuration not stated) | -13.92
85 | CN(C)C(=O)COC[C@H]1CC[C@@H]2[C@@H](CCN2Cc2ccco2)O1.O=C(O)C(F)(F)F | 91.23
86 | CCOCC(=O)N1CCC(Oc2ccc(Cl)cn2)CC1 | -5.53
87 | COc1ccccc1CC(=O)NC(CC(=O)O)c1ccc(F)cc1 (configuration not stated) | 7.485
88 | COc1cccc(/C=C/CCN2CCN(S(C)(=O)=O)CC2)c1 | -6.634
89 | Cc1nc(CN(C)C2CCN(CCc3ccccn3)C2)no1 (configuration not stated) | 113.1
90 | CC(C)OC(=O)N1CCCCC1CCn1cccn1 (configuration not stated) | 30.12
91 | CCCS(=O)(=O)N1CCC2(CCC(=O)N(CCc3cccnc3)C2)CC1 | -2.035
92 | O=C(Nc1cccnc1)C1CCN(c2cc(-n3ccnc3)ncn2)CC1 | 4.084
93 | O=C(c1ccc(=O)[nH]n1)N1CC(c2nc(Cc3ccccc3)no2)C1 | -16.23
94 | Cc1ccc(CN2C[C@@H]3[C@@H](C(=O)NCC(C)C)CCS(=O)(=O)[C@@H]3C2)cc1.O=C(O)C(F)(F)F | 114.4
95 | CCN1C(=O)C(c2ccccc2)CC12CCN(S(C)(=O)=O)CC2 (configuration not stated) | -8.52
96 | Cc1ccc(C(=O)N2C[C@H]3CC[C@@H]2CN(S(=O)(=O)N(C)C)C3)c(O)c1 | -19.11
97 | Cc1ccoc1C(=O)N1CCOCC2(CCN(c3ncccn3)C2)C1.O=C(O)C(F)(F)F (configuration not stated) | 0.2458
98 | Cc1noc(NCc2ccc(F)cc2)n1 | 5.861
99 | CC1c2ncc(CNC(=O)C3CC3)n2CCN1Cc1ccccn1.O=C(O)C(F)(F)F.O=C(O)C(F)(F)F (configuration not stated) | 93.52
100 | CC(CNC(=O)c1nc(N2CCOCC2)ncc1Cl)c1ccccc1 (configuration not stated) | -18.26
101 | Cc1cc(C(=O)N2CCCC(n3cncn3)C2)nn1C (configuration not stated) | 113.3
102 | Cn1ccc(C(=O)N2CCCCC23CC(=O)N(Cc2ccccc2)C3)n1 (configuration not stated) | -1.004
